In PubChem BioAssay (NCI):
The panel holds about 79,000 compounds, 15% with a hit somewhere; the sample as a whole holds those more often. Calls of active or inactive are those of the source. Cut-off read from the data, not from the text of the source: active = growth inhibition above about 70%; inactive = the rest.

What was measured:
[1] = NCI Yeast Anticancer Drug Screen. Data for the rad50 strain (AID 155);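 note: 0% = growth of vehicle-only cultures of the same strain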; conditions: S. cerevisiae rad50 strain growth inhibition, stronger effect = higher value
Method in brief: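 Growth of the mutant yeast was measured after compound exposure and referenced to vehicle-treated cultures.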

[2] = NCI Yeast Anticancer Drug Screen. Data for the mec2-1 strain (AID 157); conditions: S. cerevisiae mec2-1 strain, stronger effect = higher value
Method in brief: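 Compounds were applied to mec2-1 yeast cells. Their growth was then compared with that of vehicle-treated cultures to give growth inhibition.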

[3] = NCI Yeast Anticancer Drug Screen. Data for the sgs1 mgt1 strain (AID 161);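 note: 0% = growth of cultures given vehicle only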; conditions: S. cerevisiae sgs1 mgt1 strain, stronger effect = higher value
Method in brief: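 This yeast growth screen uses a strain with defined DNA-repair lesions; compound-treated growth is compared with vehicle-treated growth.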

[4] = NCI Yeast Anticancer Drug Screen. Data for the cln2 rad14 strain (AID 165);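 note: 0% = growth equal to vehicle treated cultures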; conditions: S. cerevisiae cln2 rad14 strain, stronger effect = higher value
Method in brief: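 Strain: cln2 rad14 yeast, altered in cell cycle control and DNA damage repair. Read-out: growth inhibition vs vehicle.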

[5] = NCI Yeast Anticancer Drug Screen. Data for the bub3 strain (AID 167); conditions: S. cerevisiae bub3 mutant strain, stronger effect = higher value
Method in brief: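 Whole-cell yeast assay. The mutant strain was incubated with compounds, and growth inhibition was determined by comparison with vehicle-treated cells.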

[6] = NCI Yeast Anticancer Drug Screen. Data for the mlh1 rad18 strain (AID 175); conditions: S. cerevisiae mlh1 rad18 strain growth inhibition, stronger effect = higher value
Method in brief: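 A repair-deficient yeast strain is exposed to test compound, and growth is scored relative to vehicle-treated controls.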

[7] = at 5.0 µM (retest, dose inferred, filed as 0.5)
[8] = at 50.0 µM (retest, dose inferred, filed as 5.0)

Measured: growth inhibition

CN(C)c1ccc(/C=C/c2cc[n+](C)c(/C=C/c3ccc(N(C)C)cc3)c2)cc1
active: [1]; [7] 98% | [1]; [8] 96% | [1]; at 50.0 µM 91% | [2]; [7] 100% | [2]; [8] 95% | [2]; at 50.0 µM 93.3% | [3]; [7] 98% | [3]; [8] 93% | [3]; at 50.0 µM 93.2% | [4]; [7] 99% | [4]; [8] 97% | [4]; at 50.0 µM 92.8% | [5]; [7] 96% | [5]; [8] 95% | [5]; at 50.0 µM 91.8% | [6]; [7] 100% | [6]; [8] 96% | [6]; at 50.0 µM 91%

NC(=S)N/N=C\c1nccc2c(N)cccc12
active: [1]; [8] 87% | [2]; [8] 89% | [2]; at 50.0 µM 76.7% | [3]; [8] 81% | [3]; at 50.0 µM 74% | [5]; [8] 85% | [5]; at 50.0 µM 74.8% | [6]; [8] 85%
inactive: [1]; [7] 6% | [1]; at 50.0 µM 61.4% | [2]; [7] 35% | [3]; [7] 9% | [5]; [7] 0% | [6]; [7] 10% | [6]; at 50.0 µM 67.5%

CC(C)Nc1ccc(Nc2ccc(NC(C)C)cc2)cc1
active: [1]; [8] 81% | [2]; [8] 74% | [2]; at 50.0 µM 97% | [4]; [8] 73% | [4]; at 50.0 µM 92.9% | [6]; at 50.0 µM 92.3%
inactive: [1]; [7] 0% | [1]; at 50.0 µM 65.7% | [2]; [7] -21% | [3]; [7] -1% | [3]; [8] 59% | [3]; at 50.0 µM 48% | [4]; [7] -10% | [6]; [7] -15% | [6]; [8] 51%

NC1=C(Br)C(=O)c2ncccc2C1=O
inactive: [1]; [7] 56% | [2]; [7] 19% | [3]; [7] 34% | [4]; [7] 18% | [6]; [7] 50%
active: [1]; [8] 94% | [1]; at 50.0 µM 87.7% | [2]; [8] 86% | [2]; at 50.0 µM 91.5% | [3]; [8] 93% | [3]; at 50.0 µM 91.5% | [4]; [8] 90% | [4]; at 50.0 µM 90% | [6]; [8] 95%

O=C1C=CC(=O)c2c(O)c(CO)c(CO)c(O)c21
active: [1]; [8] 95% | [1]; at 50.0 µM 75.4% | [2]; [8] 96% | [2]; at 50.0 µM 84.4% | [3]; [8] 94% | [4]; [8] 84% | [6]; [8] 96%
inactive: [1]; [7] 28% | [2]; [7] 27% | [3]; [7] 28% | [3]; at 50.0 µM 51% | [4]; [7] 24% | [4]; at 50.0 µM 15.5% | [6]; [7] 30%

CC(C)(C)N/N=C(/Cc1nc2c3c(ccc2[nH]c1=O)C(=O)c1ccccc1C3=O)C(=O)NC1=C(Cl)C(=O)c2ccccc2C1=O
active: [1]; [8] 91% | [1]; at 50.0 µM 82.8% | [3]; [8] 77% | [5]; [8] 83% | [6]; [8] 79%
inactive: [1]; [7] 27% | [2]; [7] 0% | [2]; [8] 62% | [2]; at 50.0 µM 46.6% | [3]; [7] 27% | [3]; at 50.0 µM 67.8% | [4]; [7] -24% | [4]; [8] 39% | [4]; at 50.0 µM 21.7% | [5]; [7] 13% | [5]; at 50.0 µM 67.1% | [6]; [7] 21% | [6]; at 50.0 µM 42.4%

CCCOS(=O)(=O)c1ccccc1
inactive: [1]; [7] 14% | [1]; [8] 1% | [1]; at 50.0 µM 0.7% | [2]; [7] 19% | [2]; [8] 38% | [2]; at 50.0 µM 12.3% | [3]; [7] -7% | [3]; [8] 4% | [3]; at 50.0 µM 10.1% | [4]; [7] 38% | [4]; [8] 35% | [4]; at 50.0 µM -2.2% | [6]; [7] 11% | [6]; [8] 32% | [6]; at 50.0 µM 14.3%

Cc1ccc(Nc2n[nH]c(=S)s2)cc1F
active: [1]; [8] 90% | [1]; at 50.0 µM 85.8% | [2]; [8] 93% | [2]; at 50.0 µM 78.2% | [3]; [8] 79% | [4]; [8] 80% | [5]; [8] 80% | [6]; [8] 84% | [6]; at 50.0 µM 77.2%
inactive: [1]; [7] 37% | [2]; [7] 46% | [3]; [7] 8% | [4]; [7] 49% | [5]; [7] 28% | [6]; [7] 27%

Nc1c(N)c(Cl)c(Cl)c(Cl)c1Cl
active: [1]; [8] 84% | [1]; at 50.0 µM 87% | [2]; [8] 91% | [2]; at 50.0 µM 91.6% | [3]; [8] 96% | [4]; [8] 97% | [5]; [8] 98% | [6]; [8] 83% | [6]; at 50.0 µM 87.3%
inactive: [1]; [7] 38% | [2]; [7] 58% | [3]; [7] 20% | [4]; [7] 43% | [5]; [7] 32% | [6]; [7] 33%

O=Cc1ccc(-c2ccc(-c3ccc(CO)s3)o2)s1
inactive: [1]; [7] 20% | [1]; [8] 62% | [1]; at 50.0 µM 17.2% | [2]; [7] 11% | [2]; [8] 45% | [2]; at 50.0 µM 4.65% | [3]; [7] 5% | [3]; at 50.0 µM 44.5% | [5]; [7] 21% | [5]; [8] 53% | [5]; at 50.0 µM 16.5% | [6]; [7] 20% | [6]; at 50.0 µM 65.3%
active: [3]; [8] 77% | [6]; [8] 84%

CCOc1ccc(Nc2nc3c(s2)C(=O)c2ccccc2C3=O)cc1
inactive: [4]; [7] 58%
active: [1]; [7] 78% | [1]; [8] 99% | [1]; at 50.0 µM 90.7% | [2]; [7] 99% | [2]; [8] 99% | [2]; at 50.0 µM 92.1% | [3]; [7] 90% | [3]; [8] 99% | [3]; at 50.0 µM 92.7% | [4]; [8] 98% | [4]; at 50.0 µM 90.8% | [5]; [7] 98% | [5]; [8] 99% | [5]; at 50.0 µM 92.5% | [6]; [7] 89% | [6]; [8] 98% | [6]; at 50.0 µM 91.8%
